Reference: PubChem BioAssay (EPA / NIEHS)
Inconclusive results are not listed. Active and inactive are the calls of the source. Rule for the calls: active = hit-call score of the fitted dose curve at least 0.9, where 1 is the maximum; inconclusive = response in the unintended direction; inactive = score below 0.9.

Each compound was assayed against human RAR-related Orphan Receptor gamma (RORg), RORC (gene 6097) (UniProt P51449) (assay: ATG_RORg_TRANS: Attagene TRANS-FACTORIAL HepG2 Assay for human RAR-related Orphan Receptor gamma (RORg) (AID 2283011)).
In short: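 HepG2 cells transiently transfected with GAL4-UAS reporter units and chimeric RORg-Gal4 construct; after 24 h chemical exposure, reporter mRNA measured by RT-PCR with fluorescent capillary electrophoresis, gain of signal fitted against DMSO.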

Sequence of human RAR-related Orphan Receptor gamma (RORg), RORC (gene 6097) (P51449 whole entry, looked up, the tested form may be a part): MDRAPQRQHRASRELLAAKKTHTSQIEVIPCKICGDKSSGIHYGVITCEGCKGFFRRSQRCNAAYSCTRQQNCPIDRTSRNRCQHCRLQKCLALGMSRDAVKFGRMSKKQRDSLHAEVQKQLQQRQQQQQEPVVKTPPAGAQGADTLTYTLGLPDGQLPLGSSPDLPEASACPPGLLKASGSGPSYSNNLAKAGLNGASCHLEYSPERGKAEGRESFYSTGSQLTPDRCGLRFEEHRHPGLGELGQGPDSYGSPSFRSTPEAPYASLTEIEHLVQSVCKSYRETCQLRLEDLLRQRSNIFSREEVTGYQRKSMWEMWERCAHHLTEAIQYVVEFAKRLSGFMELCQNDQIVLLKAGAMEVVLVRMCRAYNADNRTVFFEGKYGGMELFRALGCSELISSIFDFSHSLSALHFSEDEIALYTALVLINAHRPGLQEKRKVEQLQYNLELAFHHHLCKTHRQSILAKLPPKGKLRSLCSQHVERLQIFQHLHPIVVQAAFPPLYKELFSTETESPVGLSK

outcome, inactive:
CC(C)CCCC(C)CC=O (configuration not stated)
O=S(=O)(O)c1cc(S(=O)(=O)O)c2ccc3c(S(=O)(=O)O)cc(S(=O)(=O)O)c4ccc1c2c43
CCN(CC#N)c1cccc(C)c1
CC(=O)[C@H]1[C@H](C#N)C[C@H]2[C@@H]3CC=C4C[C@@H](O)CC[C@]4(C)[C@H]3CC[C@@]21C
C=CC(=O)OCCC(=O)O
Cc1ccc(C2OC[C@@H]3OC(c4ccc(C)cc4)O[C@H]([C@H](O)CO)[C@@H]3O2)cc1 (some centres not stated)
CCCCCCCCCCc1ccccc1
CCCCCc1ccc(Cl)cc1
Cc1cc(C)c(C)c(C)c1
[Cl][In]([Cl])[Cl]
O=C1CCCN1CCO
CCCCCCCC(C)=O
CCCCNc1ccc(NCCCC)c2c1C(=O)c1ccccc1C2=O
c1ccc(CCCc2ccncc2)cc1
COC(=O)c1sccc1S(N)(=O)=O
C=CC(=O)NC(C)(C)CS(=O)(=O)O
COc1ccc([C@@H]2CC(=O)c3c(O)cc(O[C@@H]4O[C@H](CO[C@@H]5O[C@@H](C)[C@H](O)[C@@H](O)[C@H]5O)[C@@H](O)[C@H](O)[C@H]4O)cc3O2)cc1OC
[Cl][Nd]([Cl])[Cl]
O=C1CCCC(=O)O1
CC=CC(=O)N(CC)c1ccccc1C
CCCCC(CC)COCC1CO1 (configuration not stated)

Each compound was assayed against Retinoic acid receptor RXR-alpha (Homo sapiens) (UniProt P19793) (assay: ATG_RXRa_TRANS: Attagene TRANS-FACTORIAL HepG2 Assay for human Retinoid X Receptor alpha (RXRa) (AID 2283012)).
In short: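 Cells (HepG2) carried transiently transfected GAL4-responsive reporter units. Following a 24 h chemical incubation, reporter mRNA induction was read via RT-PCR fragment analysis; DMSO served as negative control and baseline.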

Sequence of Retinoic acid receptor RXR-alpha (Homo sapiens) (P19793 whole entry, looked up, the tested form may be a part): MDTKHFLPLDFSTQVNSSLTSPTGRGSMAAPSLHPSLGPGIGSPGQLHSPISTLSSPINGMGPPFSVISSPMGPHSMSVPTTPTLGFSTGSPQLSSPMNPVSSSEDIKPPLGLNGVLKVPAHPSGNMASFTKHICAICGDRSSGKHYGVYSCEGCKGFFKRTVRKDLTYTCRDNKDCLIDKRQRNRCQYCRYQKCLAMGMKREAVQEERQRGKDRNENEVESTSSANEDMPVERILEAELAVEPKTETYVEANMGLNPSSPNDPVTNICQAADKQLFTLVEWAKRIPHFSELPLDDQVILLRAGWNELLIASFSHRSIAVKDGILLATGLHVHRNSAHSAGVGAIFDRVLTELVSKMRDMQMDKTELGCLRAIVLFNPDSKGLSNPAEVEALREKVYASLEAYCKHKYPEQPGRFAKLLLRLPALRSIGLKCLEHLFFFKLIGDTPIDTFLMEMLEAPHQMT

outcome, inactive:
COCCOCCOCCOCCOC
CCCCCCCCCCCCCCCCCC#N
CCOC(=O)CC(C(C)=O)C(C)=O
NC(=O)N=NC(N)=O
CCOC(=O)CC
COC(=O)c1cc(Cl)ccc1[N+](=O)[O-]
CCOC(=O)N1CCC(=C2c3ccc(Cl)cc3CCc3cccnc32)CC1
CC(C)c1ccc(C#N)cc1
COC(=O)/C=C/C(C)=C\C=C\C(C)=C\C=C\C=C(C)\C=C\C=C(C)\C=C\C(=O)O
Cc1cccc(OCCOc2cccc(C)c2)c1
CCCCCC(C)O (configuration not stated)
NC(=O)c1ccccc1O
CCOC(F)(F)C(F)(F)C(F)(F)C(F)(F)F
CC(C)COC(=O)C=Cc1ccccc1
O=C(/C=C/C=C/c1ccc2c(c1)OCO2)N1CCCCC1
Clc1nc2ccccc2s1
